Shown are actives, neighbours in structure and some others; about 3.5% of the full set was active somewhere.
TR SRC2 fluor cs = counter-screen for TRb-SRC2 inhibitors: fluorescence interference; AID 1479; TRb/SRC2 Texas Red total fluorescence interference; Potency, µM (highest dose often 106 µM), inactives show at the top dose fluorescence change, negative = quenching; 0.29% of 280,000 active; active means well fitted curve in either direction with a large enough effect; inconclusive means small, poorly fitted or top-dose-only effect
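Flags fluorescent or light-absorbing compounds by total fluorescence, S + 2P, at 555 nm excitation and 632 nm emission. Mixture: 20 nM Texas Red SRC2 peptide, 0.6 uM human TRb LBD, 1 uM T3, 5% DMSO; compound exposure 5 h at ambient temperature.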
Tau ThT inhib = blocks human tau fibril formation measured by thioflavin T; P10636; recombinant tau K18 P301L, heparin-induced fibrillization, ThT fluorescence; Potency, µM (titrated, usually from 57.4 µM), inactives show at the highest dose activity, negative = inhibition, most hits filed as inhibitors; 2.1% of 270,000 active; AID 1460; further: nearly all actives have a fitted effect of over 55% in size
Target sequence (P10636 561-689 P618L limits assumed): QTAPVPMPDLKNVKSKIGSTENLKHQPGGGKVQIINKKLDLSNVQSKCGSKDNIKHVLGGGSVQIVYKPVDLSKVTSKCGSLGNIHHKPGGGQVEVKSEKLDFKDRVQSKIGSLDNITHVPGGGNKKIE
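Heparin-induced (20 uM) aggregation of recombinant human K18 P301L tau, 15 uM unlabeled with 0.24 uM labeled, pH 7 acetate buffer, 6 hr at 37 C with compound. Fibrils quantified by 30 uM ThT fluorescence after 1 hr ambient incubation.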
TRb SRC2 PPI = inhibitors of human thyroid hormone receptor beta-SRC2 interaction; Potency, µM (titrated, usually from 106 µM), for the others: top-dose activity change, negative = inhibition, most hits filed as inhibitors; TRbeta-SRC2 peptide binding, fluorescence polarization; receptor liganded with 1 µM T3; 0.065% of 280,000 active;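 further: plate controls were bound peptide for no effect and peptide without receptor for full effect; nearly all actives have a fitted effect of over 50% in size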
Target sequence (P10828 whole entry, looked up): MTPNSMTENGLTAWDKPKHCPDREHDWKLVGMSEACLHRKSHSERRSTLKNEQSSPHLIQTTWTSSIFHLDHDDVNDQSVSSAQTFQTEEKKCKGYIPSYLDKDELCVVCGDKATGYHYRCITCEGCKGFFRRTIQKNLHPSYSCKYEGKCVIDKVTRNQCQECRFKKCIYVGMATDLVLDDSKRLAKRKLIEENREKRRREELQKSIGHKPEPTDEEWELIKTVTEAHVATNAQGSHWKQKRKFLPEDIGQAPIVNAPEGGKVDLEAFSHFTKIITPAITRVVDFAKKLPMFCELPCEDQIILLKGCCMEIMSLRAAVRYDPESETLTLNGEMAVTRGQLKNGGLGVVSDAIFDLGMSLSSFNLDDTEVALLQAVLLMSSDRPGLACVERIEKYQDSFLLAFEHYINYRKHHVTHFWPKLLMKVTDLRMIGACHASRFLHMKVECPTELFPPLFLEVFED
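Read-out is fluorescence polarization (555 nm excitation, 632 nm emission) of a Texas Red SRC2 coactivator peptide; loss of signal reflects blocked binding to human TRb ligand-binding domain in the presence of 1 uM T3.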
Tau fluor cs = counter-screen for tau fibril formation inhibitors; 0.93% of 280,000 active; AID 1463; tau K18 P301L (four-repeat tau fragment) Alexa594 fluorescence, heparin fibrillization; Potency, µM (doses to about 57.7 µM), for inactives: at the highest dose activity change, negative = decrease; further: nearly all actives have a fitted effect of over 55% in size
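Human K18 P301L tau (15 uM unlabeled plus 0.24 uM Alexa 594-labeled, final) in 100 mM sodium acetate pH 7 was mixed with compound and 20 uM heparin and incubated 6 hr at 37 C.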
Tau FP inhib = blocks human tau fibril formation measured by polarization | P10636 | K18 P301L tau heparin fibrillization, Alexa594 FP, 6 h | Potency, µM (series often up to 57.7 µM), for inactives: at the top dose activity, negative = inhibition, hits mostly inhibitors | 0.39% of 280,000 active | AID 1468; further: nearly all actives have a fitted effect of over 55% in size
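K18 P301L tau (15 uM unlabeled/0.24 uM Alexa 594-labeled, final) + compound + heparin 20 uM final; 100 mM NaOAc pH 7; 6 hr 37 C; ThT 30 uM final added, 1 hr RT; FP ex 555/em 632 nm.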
JMJD2E inh = blocks human JMJD2E demethylase activity; JMJD2E catalytic domain, FDH-coupled NADH fluorescence (FDH is formaldehyde dehydrogenase); 1.6% of 230,000 active; Potency, µM (highest dose often 57.1 µM), without a hit: top-dose activity change, negative = inhibition, actives largely listed as inhibitors; AID 2147; B2RXH2; active means well fitted inhibition curve with a large enough effect, not every such curve was filed as active; inconclusive means small, poorly fitted or top-dose-only effect, or another doubt; inactive means no such curve, though single readings can be large or run the other way;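 further: 0% = wells with enzyme and -100% = buffer wells without enzyme; nearly all actives have a fitted effect of over 50% in size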
* hit, by the source's call; ? = inconclusive; . = no result given; [ ] = dose if it differs, or a comment. Unless noted, the call rests on the fitted dose curve; in most records, active means well fitted curve in the direction sought with a large enough effect; inconclusive means small, poorly fitted or top-dose-only effect, or another doubt; inactive means no such curve, though single readings can be large; an effect the other way counts as inactive or inconclusive. Unless noted, on the % scale 0 is the no-effect control and ±100 the full control effect; potency means the concentration at half of the fitted maximal effect.

SMILES | TR SRC2 fluor cs | Tau ThT inhib | TRb SRC2 PPI | Tau fluor cs | Tau FP inhib | JMJD2E inh
CC(C)c1ccc(S(=O)(=O)/N=C2/C=CC(=O)c3ccccc32)cc1 | -6% | 28µM* | ? | ? | ? | -29%
O=C(Cn1nc2ccccc2n1)N/N=C/c1cc(Cl)cc([N+](=O)[O-])c1O | -1% | 13µM* | -1% | ? | 8% | ?
Brc1ccc(C2Nc3cccc4cccc(c34)N2)s1 | -17% | 13µM* | 6% | ? | ? | 5%
CCOC(=O)c1c(C)oc2c1c1c(c3ccccc32)OCN(CCCC(=O)O)C1 | -3% | ? | -1% | ? | 0% | 10µM*
CCCCC(c1nnnn1CS(=O)(=O)c1ccc(C)cc1)N1CCN(c2ccccc2)CC1 (stereo unspecified) | -1% | -17% | -2% | -24% | 13% | ?
CCN(CC)c1ccc(/C=N/Nc2ccc(C)cc2)c(O)c1 | 5% | 25µM* | -14% | ? | -15% | ?
O=S(=O)(NCc1ccccc1)c1ccc(Cl)cc1 | -2% | -12% | -2% | -9% | 4% | 5%
C[C@@H]1CCC2[C@@H](C)[C@@H](O)O[C@@H]3O[C@@]4(C)CC[C@@H]1[C@@]23OO4 (stereo partly specified) | 1% | 0% | -4% | -4% | -9% | -8%
CCN(C(=O)CSc1nnc(-c2cc3occc3n2C)n1-c1ccccc1C)c1ccccc1 | 79µM*[quencher] | -11% | -21% | -3% | -2% | .
O=C1/C(=C/c2ccc(N3CCOCC3)o2)SC(=Nc2ccccc2)N1CCc1c[nH]c2ccccc12 | 0% | 14µM* | 6% | ? | ? | -4%
CCc1ccc2nc(NC(=O)c3ccc4c(=O)[nH]c(CN5CCOCC5)nc4c3)sc2c1 | -1% | -9% | -17% | -1% | -3% | ?
CC(NC(=O)/C(C#N)=C/c1ccc(Cl)c([N+](=O)[O-])c1)c1ccccc1 (stereo unspecified) | 0% | 6% | 10% | 4% | 9% | 3%
CC(C)(C)c1ccc(-c2csc(NNC3=NCCCCC3)n2)cc1 | 1% | 16µM* | -5% | ? | ? | 8%
Cc1ncc(CO)c(/C=N/NC(=S)Nc2cccc(Cl)c2)c1O | -4% | ? | -7% | ? | 8% | ?
C/C(=N\NC(=O)c1cccc(N/N=C(\C)c2ccccc2)c1)c1ccccc1 | 10% | ? | 3% | -26% | 16% | 1%
O=S(=O)(Nc1ccc(-c2csc(-c3ccccc3)n2)cc1)c1ccc(F)cc1 | 0% | -9% | 6% | ? | 11µM* | -17%
CC1CCN(C2=C(NS(=O)(=O)c3ccc(Cl)cc3)C(=O)c3ccccc3C2=O)CC1 | 0% | ? | -1% | ? | -7% | -9%
CCOCCCNS(=O)(=O)c1ccc2c(c1)OCCO2 | -11% | 16µM* | 0% | 16µM*[quencher] | -5% | ?
Cc1coc2c1C(=O)C(=O)c1c-2ccc2c1CCCC2(C)C | -4% | 14µM* | -7% | ? | ? | ?
Nc1ccc(Nc2nc(-c3cc4ccccc4oc3=O)cs2)cc1 | -5% | ? | -4% | 8.9µM*[quencher] | 13% | -4%
CCC(=O)Nc1ccc(C(=O)n2nc(C)cc2C)cc1 | 1% | -2% | -16% | 9% | 7% | -6%
CCOC(=O)c1sc(C)c2c(=O)n(CCCN3CCOCC3)cnc12 | -3% | 6% | -1% | 6% | -6% | -28%
Cc1ccc(S(=O)(=O)NCCC(=O)Nc2ccc(Cl)c(Cl)c2)cc1C | 3% | 8% | -2% | ? | 14µM* | 6%
Cc1cccc(NC(=O)c2nc[nH]c2C(=O)N[C@@H](Cc2ccccc2)C(=O)OC(C)(C)C)c1 | -1% | ? | 1% | ? | 8.9µM* | -14%
CCOC(=O)C1C(c2ccccc2Cl)NC(=O)N(C)C1(O)C(F)(F)F (stereo unspecified) | 1% | -8% | -6% | -7% | -6% | 5%
SMILES | TR SRC2 fluor cs | Tau ThT inhib | TRb SRC2 PPI | Tau fluor cs | Tau FP inhib | JMJD2E inh
COc1cc([N+](=O)[O-])ccc1-c1ccc(/C=N/NC(=O)c2ccccc2O)o1 | 0% | 1.6µM* | 1% | ? | 4% | 3%
CC(=S)/C=C1\Sc2ccccc2N1C | 0% | 14µM* | 0% | 25% | -11% | -11%
C=CCc1cccc(/C=N/NC(=O)CCC(=O)Nc2ccc(F)cc2)c1O | -2% | 7% | 0% | -18% | ? | 4%
COc1ccc(C)cc1-n1c(C)cc(C=O)c1C | -2% | -4% | 7% | -6% | 0% | -10%
Cc1cc(-c2csc(N)n2)c(C)n1-c1ccc(Cl)c(Cl)c1 | -7% | -12% | 10% | -9% | 9% | -1%
CCOC(=O)C1=C(C)NC2=C(C(=O)c3ccccc32)C1c1ccc(O)cc1 (stereo unspecified) | -5% | 10µM* | 9% | ? | 11% | -2%
O=C(N/N=C/c1ccc(-c2cccc([N+](=O)[O-])c2)o1)c1ccc([N+](=O)[O-])cc1 | -8% | 5.6µM* | 2% | ? | 10% | -7%
CC(NC(=O)c1ccc(Br)cc1)C(=O)NC1=NCCS1 (stereo unspecified) | -3% | 9% | -6% | 3% | 7% | -15%
O=C(Nc1ccc(Nc2ccccc2)cc1)Nc1ccccc1Cl | -3% | 4µM* | -6% | 4µM*[quencher] | ? | ?
CC(C)c1nc(SCC(=O)c2ccc(F)cc2)c2ccccc2n1 | -2% | ? | 0% | -22% | ? | -19%
O=C(CN1CCOCC1)Nc1cc([N+](=O)[O-])ccc1Cl | -3% | 3% | 4% | 1% | -6% | 2%
COC(=O)/C=C\c1cc(O)ccc1O | -3% | ? | 5% | -27% | 0% | 32µM*
Cc1cc(=O)n2nc(N3CCCC(C(=O)N4CCc5ccccc54)C3)sc2n1 (stereo unspecified) | 1% | -3% | 3% | 6% | 0% | 7%
CCN(CC)S(=O)(=O)c1ccc(Cl)c(NC(=O)CSc2cccc[n+]2[O-])c1 | -4% | -3% | -7% | -10% | -1% | 0%
Cc1ccc(C2NC(=O)c3n[nH]c(-c4cccs4)c32)cc1 (stereo unspecified) | -1% | -1% | 4% | -4% | -1% | .
O=S(=O)(NC1CCCc2ccccc21)c1cnc[nH]1 (stereo unspecified) | 1% | 13% | 11% | 4% | 3% | 2%
COc1cccc(/C=N/Nc2nc3ccccc3n3cnnc23)c1O | -1% | ? | -2% | -18% | 14% | 28µM*
O=C(Nc1cccc(N=Cc2cc(Cl)cc(Br)c2O)c1)c1ccco1 | 1% | 16µM* | 4% | -18% | -18% | 5%
Cc1ccccc1/C=C1\SC(=S)N(/N=C/c2cc([N+](=O)[O-])ccc2O)C1=O | -4% | 25µM* | -5% | ? | -13% | -29%

High-throughput results deposited in PubChem by National Center for Advancing Translational Sciences (NCATS).
